{"source": "the emibetuzumab library of Makowski et al. (2022)", "parents": {"B1": {"name": "VH:VL chains; a variant is named by its letters at X, in order (parent)", "chain 1": "QVQLVQSGAEVKKPGASVKVSCKASGYTFTDYXMHWVRQAPGQGLEWMGXVNPNXXXTTYNQKFEGRVTMTTDTSTSTAYMELRSLRSDDTAVYYCARXNXLDXWGQGTTVTVSS", "chain 2": "DIQMTQSPSSLSASVGDRVTITCSVSSSVSSIYLHWYQQKPGKAPKLLIYSTSNLASGVPSRFSGSGSGTDFTLTISSLQPEDFATYYCQVYSGYPLTFGGGTKVEIK"}}, "note": "This is one part of the list. The true hit rate is not given."}
{"variants_of": "B1", "assay": "yeast display scFab, FACS + sequencing", "conditions": "with MET", "summary_of_the_method": "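Heavy-chain CDR mutant scFab yeast surface library, enriched by two magnetic rounds on HGFR-Fc-coated Protein A beads and then by FACS. Cells were labelled with 1 nM HGFR-Fc in PBSB with 1% milk and anti-Myc for 3 h at room temperature, and the top 50% antigen-positive cells were gated. Round-3 sorted and input populations were deep sequenced in two replicates. Antigen binding call: positive if a sequence occurred in both antigen-positive samples, negative if it occurred only in input.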"}
{"variant": "SEEGTAGD", "antigen binding call": "no binding"}
{"variant": "YAKGDYSV", "antigen binding call": "no binding"}
{"variant": "SETTDSLD", "antigen binding call": "no binding"}
{"variant": "ARGRGAAD", "antigen binding call": "binds"}
{"variant": "AGGRGDVD", "antigen binding call": "no binding"}
{"variant": "AAEGDAAD", "antigen binding call": "no binding"}
{"variant": "ARGRGAAS", "antigen binding call": "binds"}
{"variant": "SGGRTYGV", "antigen binding call": "no binding"}
{"variant": "YRGGGDSV", "antigen binding call": "binds"}
{"variant": "YRGGGDWV", "antigen binding call": "binds"}
{"variant": "YRGGDDSV", "antigen binding call": "no binding"}
{"variant": "VRGGGDWV", "antigen binding call": "no binding"}
{"variant": "YTGGGDGV", "antigen binding call": "no binding"}
{"variant": "YRGRGDSV", "antigen binding call": "binds"}
{"variant": "YEGGGDWV", "antigen binding call": "no binding"}
{"variant": "YTETGDSV", "antigen binding call": "no binding"}
{"variant": "SETKGDWA", "antigen binding call": "no binding"}
{"variant": "VTTKSDAV", "antigen binding call": "no binding"}
{"variant": "DEKGGSSA", "antigen binding call": "no binding"}
{"variant": "DTTRGAVA", "antigen binding call": "no binding"}
{"variant": "FRRGGAWY", "antigen binding call": "binds"}
{"variant": "YRRGDAWY", "antigen binding call": "binds"}
{"variant": "DRRGDAVY", "antigen binding call": "no binding"}
{"variant": "FRKRGAWY", "antigen binding call": "binds"}
{"variant": "FRAGGAWY", "antigen binding call": "binds"}
{"variant": "YAGGGDGA", "antigen binding call": "no binding"}
{"variant": "FRRRGAWY", "antigen binding call": "binds"}
{"variant": "FRAGGAVY", "antigen binding call": "binds"}
{"variant": "FRTKAAVY", "antigen binding call": "no binding"}
{"variant": "FTKGSAGY", "antigen binding call": "no binding"}
{"variant": "FRRGGAGY", "antigen binding call": "binds"}
{"variant": "YRRGGAWY", "antigen binding call": "binds"}
{"variant": "FRGEAVVY", "antigen binding call": "no binding"}
{"variant": "VAGGDDGA", "antigen binding call": "no binding"}
{"variant": "FGGENDGD", "antigen binding call": "no binding"}
{"variant": "VRTRGSSS", "antigen binding call": "binds"}
{"variant": "VRKRGSSS", "antigen binding call": "binds"}
{"variant": "VGGTSSSS", "antigen binding call": "no binding"}
{"variant": "DETGNVWF", "antigen binding call": "no binding"}
{"variant": "VTGEDDAA", "antigen binding call": "no binding"}
{"variant": "DAGGADVA", "antigen binding call": "no binding"}
{"variant": "YRAGDAAD", "antigen binding call": "binds"}
{"variant": "YAARAALD", "antigen binding call": "no binding"}
{"variant": "YRARSAAD", "antigen binding call": "binds"}
{"variant": "YRAGSAAD", "antigen binding call": "binds"}
{"variant": "YRARSALD", "antigen binding call": "binds"}
{"variant": "YREGDAAD", "antigen binding call": "no binding"}
{"variant": "DAGGGYSV", "antigen binding call": "no binding"}
{"variant": "DKEGGSSA", "antigen binding call": "no binding"}
{"variant": "DKTGNDVV", "antigen binding call": "no binding"}
{"variant": "AATRNVGV", "antigen binding call": "no binding"}
{"variant": "YRARSAVD", "antigen binding call": "binds"}
{"variant": "YAARAAVD", "antigen binding call": "no binding"}
{"variant": "VGGTSDGV", "antigen binding call": "no binding"}
{"variant": "YKGRDAWD", "antigen binding call": "binds"}
{"variant": "YKGRDAGD", "antigen binding call": "binds"}
{"variant": "YKGRDDVA", "antigen binding call": "no binding"}
{"variant": "DKGRSAGD", "antigen binding call": "no binding"}
{"variant": "YKGRDALD", "antigen binding call": "binds"}
{"variant": "YKGRDASD", "antigen binding call": "no binding"}
{"variant": "SGKKAVWV", "antigen binding call": "no binding"}
{"variant": "VEAGDDVY", "antigen binding call": "no binding"}
{"variant": "VTGANDWV", "antigen binding call": "no binding"}
{"variant": "SKGRSDVV", "antigen binding call": "no binding"}
{"variant": "VTGEDAGA", "antigen binding call": "no binding"}
{"variant": "DTERGSLV", "antigen binding call": "no binding"}
{"variant": "FRERGSAV", "antigen binding call": "binds"}
{"variant": "VRERGDLV", "antigen binding call": "no binding"}
{"variant": "VRERGSAV", "antigen binding call": "binds"}
{"variant": "VRERGVGV", "antigen binding call": "no binding"}
{"variant": "YRERGSAV", "antigen binding call": "binds"}
{"variant": "YRERGAAV", "antigen binding call": "binds"}
{"variant": "VTGEADAS", "antigen binding call": "no binding"}
{"variant": "DATGGDVA", "antigen binding call": "no binding"}
{"variant": "DAGGAAAV", "antigen binding call": "no binding"}
{"variant": "VEEEGDGA", "antigen binding call": "no binding"}
{"variant": "VKEKGAWY", "antigen binding call": "no binding"}
{"variant": "FKGKGAWY", "antigen binding call": "binds"}
{"variant": "YKGKGAWY", "antigen binding call": "binds"}
{"variant": "YRGKGAWY", "antigen binding call": "binds"}
{"variant": "YRGKDAWY", "antigen binding call": "binds"}
{"variant": "AKGGAAVY", "antigen binding call": "no binding"}
{"variant": "AETKGALD", "antigen binding call": "no binding"}
{"variant": "SKAGDAWY", "antigen binding call": "no binding"}
{"variant": "SKGKGAWY", "antigen binding call": "binds"}
{"variant": "YRGKDAWS", "antigen binding call": "binds"}
{"variant": "YAGKTAWS", "antigen binding call": "no binding"}
{"variant": "YRGKDAAY", "antigen binding call": "binds"}
{"variant": "YRGKGAGY", "antigen binding call": "binds"}
{"variant": "SEARSDAV", "antigen binding call": "no binding"}
{"variant": "DRAGDDLY", "antigen binding call": "no binding"}
{"variant": "YRRRGSLY", "antigen binding call": "binds"}
{"variant": "YRKKGALY", "antigen binding call": "binds"}
{"variant": "FRAGGSLY", "antigen binding call": "binds"}
{"variant": "FRRRGSLY", "antigen binding call": "binds"}
{"variant": "VAGTGDWV", "antigen binding call": "no binding"}
{"variant": "DKREADGA", "antigen binding call": "no binding"}
{"variant": "VEERDAGD", "antigen binding call": "no binding"}
{"variant": "VTEGDAGA", "antigen binding call": "no binding"}
{"variant": "SKTRAFVA", "antigen binding call": "no binding"}
{"variant": "SRAGGSLY", "antigen binding call": "binds"}
{"variant": "SRGGGVGY", "antigen binding call": "no binding"}
{"variant": "YRRRGALY", "antigen binding call": "binds"}
{"variant": "SREAAAVY", "antigen binding call": "no binding"}
{"variant": "DAERDSGV", "antigen binding call": "no binding"}
{"variant": "YRARGAWF", "antigen binding call": "binds"}
{"variant": "YRTGDDVF", "antigen binding call": "no binding"}
{"variant": "YRARGAGF", "antigen binding call": "binds"}
{"variant": "YRARSDVF", "antigen binding call": "binds"}
{"variant": "VRGGDDWF", "antigen binding call": "no binding"}
{"variant": "YRARDDVF", "antigen binding call": "no binding"}
{"variant": "VRTEDDWF", "antigen binding call": "no binding"}
{"variant": "VRARGAWF", "antigen binding call": "binds"}
{"variant": "SEGADAVA chain 1 G106S", "antigen binding call": "no binding"}
{"variant": "VETGNDGA", "antigen binding call": "no binding"}
{"variant": "YRARSAGF", "antigen binding call": "binds"}
{"variant": "VGTKGAGF", "antigen binding call": "no binding"}
{"variant": "VRARGAGF", "antigen binding call": "binds"}
{"variant": "YRARSAGF chain 1 G108D", "antigen binding call": "no binding"}
{"variant": "VRAGDDVF", "antigen binding call": "no binding"}
{"variant": "DEKKADWA", "antigen binding call": "no binding"}
{"variant": "SEEGTDGV", "antigen binding call": "no binding"}
{"variant": "YKTESYWY", "antigen binding call": "no binding"}
{"variant": "YRGRGYWY", "antigen binding call": "binds"}
{"variant": "YKGRGYSY", "antigen binding call": "no binding"}
{"variant": "YKGRGYWY", "antigen binding call": "binds"}
{"variant": "YRGRGSWY", "antigen binding call": "binds"}
{"variant": "YTEETDGF", "antigen binding call": "no binding"}
{"variant": "SEARSYAV", "antigen binding call": "no binding"}
{"variant": "SKGTDDWV", "antigen binding call": "no binding"}
{"variant": "SAEEDDVY", "antigen binding call": "no binding"}
{"variant": "VTGEDDGS", "antigen binding call": "no binding"}
{"variant": "YRGADFGF", "antigen binding call": "no binding"}
{"variant": "YRGASSGF", "antigen binding call": "binds"}
{"variant": "YRTGTAGF", "antigen binding call": "binds"}
{"variant": "YRGGTFGF", "antigen binding call": "no binding"}
{"variant": "YRGGSAGF", "antigen binding call": "binds"}
{"variant": "YRGKGAGF", "antigen binding call": "binds"}
